# Sampled rows, rich in hits. Any-hit rate of the full collection: about 0.56%.
# USP1-UAF1 inh – USP1/UAF1 (human) deubiquitinase inhibition | Potency, µM (highest dose often 57.1 µM), for the others: at the top dose activity change, negative = inhibition, hits mostly inhibitors | actives 0.23% (n = 390,000) | recombinant USP1/UAF1, Ub-Rhodamine cleavage fluorescence | O94782 | AID 743255; also: potency is read from the fitted curve at half-maximal effect; % is scaled to controls: 0 for no effect and ±100 for the full control effect; nearly all actives have a fitted effect of over 60% in size
#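 USP1/UAF1 complex (1 nM) preincubated 15 min at room temperature with compound, then Ub-Rho substrate (150 nM final) added. Kinetic fluorescence at 480/540 nm over 6 reads at 60 s intervals; 50 mM HEPES pH 7.8, 0.5 mM EDTA, 0.1 mg/ml BSA, 1 mM TCEP, 0.01% Tween-20.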
# EPAC1 agonist – agonists of human EPAC1; O95398; EPAC1 agonist qHTS, biochemical assay; response scale: 100% = response to 6.5 mM cAMP; Potency, µM (highest dose often 154 µM), without a hit: top-dose activation, usual class: activators; actives 0.073% (n = 360,000); also: potency is read from the fitted curve at half-maximal effect; nearly all actives have a fitted effect of over 60% in size
#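 Fluorescent GDP-exchange assay: 100 nM EPAC1 with 250 nM Rap1B preloaded with BODIPY-GDP and 50 uM GDP; compounds tested as concentration series, 5 min at room temperature, then read every 5 min for 30 min (ex 480/em 540 nm); normalized to 6.5 mM cAMP.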
# EPAC2 agonist – agonists of human EPAC2 (RAPGEF4); EPAC2 activation, biochemical qHTS; response scale: 100% = 6.5 mM cAMP response; actives 0.079% (n = 360,000); Potency, µM (highest dose often 154 µM), for the others: at the top dose activation, hits mostly activators; Q8WZA2; also: potency is read from the fitted curve at half-maximal effect; nearly all actives have a fitted effect of over 50% in size
#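 In this primary screen, activation is scored as increased exchange of BODIPY-GDP from Rap1B by 100 nM EPAC2, with 50 uM GDP as competitor. Signal is normalized to the 6.5 mM cAMP agonist control.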
# LDHA inh – LDHA (human) enzyme inhibition. P00338. purified LDHA, NADH/diaphorase-resazurin fluorescence; active compounds read low. activity change, % (values are at about 110 or 230 µM). actives 0.15% (n = 480,000). AID 1347041; in the data active = activity change below about -30%; inconclusive = mostly about -25% to -30%;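 also: plate controls were DMSO wells for no effect and wells without enzyme for full effect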
#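 Resorufin fluorescence (ex540/em590), read at 0 and 20 min after diaphorase/resazurin addition, reports the NADH left after a 5 min room-temperature reaction of 2 nM human LDH5 with 0.06 mM NADH and 0.2 mM pyruvate.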
# EPAC1 antagonist – EPAC1 (human) antagonism | O95398 | EPAC1 GEF assay, Rap1b-BODIPY-GDP exchange fluorescence | Potency, µM (titrated, usually from 115 µM), without a hit: at the highest dose activity change, negative = inhibition, actives largely listed as inhibitors | actives 0.14% (n = 360,000) | AID 720709;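 also: potency is read from the fitted curve at half-maximal effect; plate controls were vehicle for no effect and positive control for full effect; nearly all actives have a fitted effect of over 50% in size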
# EPAC2 antag – blocks human EPAC2 exchange factor; EPAC2 GEF exchange of Rap1B-BODIPY-GDP, fluorescence; AID 720708; Potency, µM (doses to about 114 µM), without a hit: at the top dose activity, negative = inhibition, actives largely listed as inhibitors; Q8WZA2; actives 0.18% (n = 360,000); also: potency is read from the fitted curve at half-maximal effect; % is scaled to controls: 0 for no effect and ±100 for the full control effect; nearly all actives have a fitted effect of over 45% in size
# * = called active by the depositor; ? = inconclusive; / = not tested or not shown. Unless noted, calls follow the shape of the dose curve; as a rule, active = well fitted curve in the direction sought with a large enough effect; inconclusive = small, poorly fitted or top-dose-only effect, or another doubt; inactive = no such curve, though single readings can be large; an effect the other way counts as inactive or inconclusive.
SMILES,USP1-UAF1 inh,EPAC1 agonist,EPAC2 agonist,LDHA inh,EPAC1 antagonist,EPAC2 antag
CC1CCCN(c2ccc(C(=O)N3CCC4(CC3)OCCO4)cc2[N+](=O)[O-])C1 (stereo unspecified),-17.6%,-7.5%,1.6%,1.1,10.5%,5.3%
O=C1NC(=S)N(c2ccccc2)C(=O)/C1=C/c1ccco1,?,21.1%,4.2%,-18.4,20µM*,-25.2%
Clc1cccc(-c2ccc(CNC3CN4CCC3CC4)o2)c1 (stereo unspecified),/,/,/,0.8,/,/
CN1C(=O)NC(=O)C2(CCCC2)C1=O,-16.8%,6.4%,3.1%,-6.0,1.5%,4.0%
N#Cc1c(N)nc2c(c1-c1ccc(OCc3ccccc3F)cc1)c(=O)nc1sccn12,/,/,/,-1.2,/,/
COc1ccccc1/C=C1\C(=O)NC(=S)N(c2ccccc2)C1=O,-24.5%,-9.2%,3.2%,-24.4,-10.9%,-1.7%
CCOC(=O)c1cc(CC)sc1/N=C/c1c(O)[nH]c(=S)[nH]c1=O,?,6.3%,63.1µM*,-0.7,-14.7%,30.9%
Cc1ccc(N2C(=O)NC(=O)/C(=C\c3cc(C)n(-c4sc5c(c4C#N)CCCC5)c3C)C2=O)cc1,28.2µM*,8.4%,-11.8%,-5.1,17.8µM*,?
COc1ccc(N2C(=O)NC(=O)/C(=C/c3ccc([N+](=O)[O-])s3)C2=O)cc1,22.4µM*,-2.0%,4.2%,5.6,?,0.2%
